Measurements: PubChem BioAssay (NCI)
Compounds without any hit were thinned out: in the full panel of roughly 79,000, 15% have a hit. The source made the active and inactive calls. No stated cut-off is given here; in the data, active means growth inhibition above about 70%; inactive means the rest.

Key:
[1] = NCI Yeast Anticancer Drug Screen. Data for the wt2 strain (AID 169);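 further: 0% = growth of vehicle-treated yeast cultures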; settings: S. cerevisiae wt2 strain growth inhibition, hits give high values
How it was run: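 Read-out: growth inhibition versus vehicle-treated control cultures after compound exposure of the yeast strain.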

[2] = NCI Yeast Anticancer Drug Screen. Data for the mlh1 strain (AID 171);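 further: 0% = growth of vehicle-treated control cultures of the same strain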; settings: S. cerevisiae mlh1 strain growth inhibition, hits give high values
How it was run: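 Read-out: growth inhibition versus vehicle controls. Strain: engineered yeast with a defined DNA repair or cell cycle defect, compound-treated.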

[3] = NCI Yeast Anticancer Drug Screen. Data for the sgs1 strain (AID 173);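 further: 0% = growth of vehicle-only control cultures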; settings: S. cerevisiae sgs1 mutant, hits give high values
How it was run: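 Read-out: yeast growth inhibition relative to vehicle controls, following compound exposure of a strain with a defined DNA repair/cell cycle alteration.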

[4] = NCI Yeast Anticancer Drug Screen. Data for the mlh1 rad18 strain (AID 175); settings: S. cerevisiae mlh1 rad18 strain growth inhibition, hits give high values
How it was run: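 Yeast w/ defined DNA-repair lesions; compound exposure; growth vs vehicle controls → % inhibition.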

[5] = NCI Yeast Anticancer Drug Screen. Data for the rad18 strain (AID 177); settings: S. cerevisiae rad18 mutant growth inhibition, hits give high values
How it was run: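 Readout: growth inhibition vs vehicle controls. Cells: genetically altered yeast strain, DNA repair defect.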

[6] = NCI Yeast Anticancer Drug Screen. Data for the rad52 strain (AID 147);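 further: 0% = growth of vehicle-treated control cultures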; settings: S. cerevisiae rad52 mutant growth inhibition, hits give high values
How it was run: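 Read-out: growth inhibition versus vehicle-treated controls. Cells were a DNA repair-deficient yeast strain treated with compounds.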

[7] = NCI Yeast Anticancer Drug Screen. Data for the wt1 strain (AID 149);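 further: 0% = growth of vehicle-treated wt1 cultures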; settings: S. cerevisiae wt1 strain (SPY 50644) growth inhibition, hits give high values
How it was run: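 Growth inhibition read against vehicle controls after compound exposure of the wt1 yeast strain.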

[8] = NCI Yeast Anticancer Drug Screen. Data for the rad50EPP+ strain (AID 151);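 further: 0% = growth of vehicle-treated control cultures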; settings: S. cerevisiae rad50 mutant strain, hits give high values
How it was run: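 Growth inhibition read against vehicle controls in rad50EPP+ yeast, a strain altered in DNA damage repair, after compound exposure.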

[9] = NCI Yeast Anticancer Drug Screen. Data for the mgt1 strain (AID 153); settings: S. cerevisiae mgt1 mutant growth inhibition, hits give high values
How it was run: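 mgt1 yeast grown with test compound; read-out is growth inhibition versus vehicle-treated cultures.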

[10] = NCI Yeast Anticancer Drug Screen. Data for the rad50 strain (AID 155);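 further: 0% = growth of vehicle-only cultures of the same strain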; settings: S. cerevisiae rad50 strain growth inhibition, hits give high values
How it was run: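 Readout: growth inhibition relative to vehicle-treated cultures. Compound exposure was carried out in a genetically defined yeast strain deficient in DNA damage repair.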

[11] = NCI Yeast Anticancer Drug Screen. Data for the mec2-1 strain (AID 157); settings: S. cerevisiae mec2-1 strain, hits give high values
How it was run: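 Yeast mec2-1 mutant treated with compound. Readout: growth inhibition vs vehicle controls.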

[12] = NCI Yeast Anticancer Drug Screen. Data for the rad14 strain (AID 159);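 further: 0% = growth of vehicle-treated control cultures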; settings: S. cerevisiae rad14 strain growth inhibition, hits give high values
How it was run: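 Growth inhibition vs vehicle controls; genetically altered yeast strain (DNA damage repair defect) treated with test compounds.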

[13] = NCI Yeast Anticancer Drug Screen. Data for the sgs1 mgt1 strain (AID 161);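 further: 0% = growth of cultures given vehicle only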; settings: S. cerevisiae sgs1 mgt1 strain, hits give high values
How it was run: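 Inhibition of yeast growth, normalised to vehicle-treated controls, is reported for a strain bearing genetic alterations in DNA damage repair.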

[14] = NCI Yeast Anticancer Drug Screen. Data for the CLN2oe strain (AID 163);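 further: 0% = growth of vehicle-only control cultures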; settings: S. cerevisiae CLN2oe strain, hits give high values
How it was run: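 Read-out: yeast growth inhibition, expressed relative to vehicle-only controls. The strain bears an engineered cell-cycle alteration.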

[15] = NCI Yeast Anticancer Drug Screen. Data for the cln2 rad14 strain (AID 165);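 further: 0% = growth equal to vehicle treated cultures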; settings: S. cerevisiae cln2 rad14 strain, hits give high values
How it was run: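 cln2 rad14 yeast strain; compound exposure; growth inhibition read vs vehicle controls.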

[16] = NCI Yeast Anticancer Drug Screen. Data for the bub3 strain (AID 167); settings: S. cerevisiae bub3 mutant strain, hits give high values
How it was run: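 Readout: yeast growth inhibition, expressed relative to vehicle-only wells. The test organism is a mutant strain from a panel with lesions in DNA repair or checkpoint genes.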

[17] = at 5.0 µM (retest, dose inferred, filed as 0.5)
[18] = at 50.0 µM (retest, dose inferred, filed as 5.0)

Measured: growth inhibition

CC(C)CN(CC(C)C)C(=O)c1ccc(Cl)c(Cl)c1
active: [1]; at 33.0 µM 74% | [1]; at 100.0 µM 99% | [2]; at 100.0 µM 98% | [3]; at 100.0 µM 99% | [4]; [18] 96% | [4]; at 50.0 µM 97.5% | [5]; at 100.0 µM 99%
inactive: [1]; at 1.2 µM -3% | [1]; at 3.7 µM -5% | [1]; at 11.0 µM -5% | [2]; at 1.2 µM 0% | [2]; at 3.7 µM 2% | [2]; at 11.0 µM 5% | [2]; at 33.0 µM 39% | [3]; at 1.2 µM 0% | [3]; at 3.7 µM 3% | [3]; at 11.0 µM 5% | [3]; at 33.0 µM 62% | [4]; [17] -17% | [5]; at 1.2 µM 0% | [5]; at 3.7 µM 4% | [5]; at 11.0 µM 5% | [5]; at 33.0 µM 66%

O=C1C=C(Cl)C(=O)N1c1cccc(Cl)c1
inactive: [6]; at 1.2 µM 6% | [7]; at 1.2 µM 12% | [8]; at 1.2 µM 41% | [9]; at 1.2 µM -3% | [9]; at 3.7 µM 67% | [10]; at 1.2 µM 11% | [11]; at 1.2 µM -6% | [11]; at 3.7 µM 63% | [11]; [17] 8% | [12]; at 1.2 µM 34% | [13]; [17] 11% | [14]; at 1.2 µM -13% | [14]; at 3.7 µM 33% | [15]; [17] 3% | [16]; at 1.2 µM 55% | [16]; [17] 65% | [1]; at 1.2 µM 30% | [2]; at 1.2 µM -11% | [2]; at 3.7 µM 58% | [3]; at 1.2 µM 21% | [4]; [17] 0% | [5]; at 1.2 µM -1% | [5]; at 3.7 µM 36%
active: [6]; at 3.7 µM 89% | [6]; at 11.0 µM 99% | [6]; at 33.0 µM 99% | [6]; at 100.0 µM 99% | [7]; at 3.7 µM 97% | [7]; at 11.0 µM 100% | [7]; at 33.0 µM 99% | [7]; at 100.0 µM 100% | [8]; at 3.7 µM 96% | [8]; at 11.0 µM 99% | [8]; at 33.0 µM 99% | [8]; at 100.0 µM 99% | [9]; at 11.0 µM 99% | [9]; at 33.0 µM 99% | [9]; at 100.0 µM 100% | [10]; at 3.7 µM 86% | [10]; [17] 87% | [10]; at 11.0 µM 99% | [10]; at 33.0 µM 99% | [10]; [18] 97% | [10]; at 50.0 µM 99.5% | [10]; at 100.0 µM 99% | [11]; at 11.0 µM 99% | [11]; at 33.0 µM 100% | [11]; [18] 99% | [11]; at 50.0 µM 99.6% | [11]; at 100.0 µM 99% | [12]; at 3.7 µM 97% | [12]; at 11.0 µM 100% | [12]; at 33.0 µM 100% | [12]; at 100.0 µM 100% | [13]; [18] 99% | [13]; at 50.0 µM 99.5% | [14]; at 11.0 µM 99% | [14]; at 33.0 µM 99% | [14]; at 100.0 µM 99% | [15]; [18] 98% | [15]; at 50.0 µM 99.4% | [16]; at 3.7 µM 93% | [16]; at 11.0 µM 99% | [16]; at 33.0 µM 99% | [16]; [18] 98% | [16]; at 50.0 µM 99.5% | [16]; at 100.0 µM 100% | [1]; at 3.7 µM 99% | [1]; at 11.0 µM 100% | [1]; at 33.0 µM 100% | [1]; at 100.0 µM 100% | [2]; at 11.0 µM 99% | [2]; at 33.0 µM 100% | [2]; at 100.0 µM 100% | [3]; at 3.7 µM 95% | [3]; at 11.0 µM 99% | [3]; at 33.0 µM 100% | [3]; at 100.0 µM 99% | [4]; [18] 95% | [4]; at 50.0 µM 99.5% | [5]; at 11.0 µM 99% | [5]; at 33.0 µM 99% | [5]; at 100.0 µM 99%

Cc1cccc(/C=N/NC(=S)N2CCCC2)n1
inactive: [6]; at 1.2 µM -25% | [6]; at 3.7 µM -26% | [6]; at 11.0 µM 27% | [7]; at 1.2 µM -4% | [7]; at 3.7 µM 1% | [7]; at 11.0 µM 12% | [8]; at 1.2 µM -21% | [8]; at 3.7 µM -21% | [8]; at 11.0 µM -24% | [8]; at 33.0 µM -27% | [8]; at 100.0 µM 38% | [9]; at 1.2 µM -13% | [9]; at 3.7 µM -14% | [9]; at 11.0 µM 18% | [10]; at 1.2 µM -10% | [10]; at 3.7 µM -14% | [10]; [17] 26% | [10]; at 11.0 µM 35% | [11]; at 1.2 µM -24% | [11]; at 3.7 µM -21% | [11]; [17] 36% | [12]; at 1.2 µM 2% | [12]; at 3.7 µM 6% | [13]; [17] 25% | [13]; [18] 47% | [14]; at 1.2 µM -30% | [14]; at 3.7 µM -31% | [14]; at 11.0 µM 10% | [15]; [17] 2% | [16]; at 1.2 µM -13% | [16]; at 3.7 µM -8% | [16]; [17] 40% | [16]; at 11.0 µM 32% | [1]; at 1.2 µM -6% | [1]; at 3.7 µM -8% | [1]; at 11.0 µM 10% | [2]; at 1.2 µM -8% | [2]; at 3.7 µM -8% | [2]; at 11.0 µM 48% | [3]; at 1.2 µM -19% | [3]; at 3.7 µM -21% | [3]; at 11.0 µM 17% | [4]; [17] 14% | [5]; at 1.2 µM -17% | [5]; at 3.7 µM -14% | [5]; at 11.0 µM 12%
active: [6]; at 33.0 µM 94% | [6]; at 100.0 µM 96% | [7]; at 33.0 µM 94% | [7]; at 100.0 µM 96% | [9]; at 33.0 µM 94% | [9]; at 100.0 µM 96% | [10]; at 33.0 µM 95% | [10]; [18] 94% | [10]; at 50.0 µM 86.3% | [10]; at 100.0 µM 95% | [11]; at 11.0 µM 73% | [11]; at 33.0 µM 94% | [11]; [18] 95% | [11]; at 50.0 µM 89.8% | [11]; at 100.0 µM 97% | [12]; at 11.0 µM 74% | [12]; at 33.0 µM 96% | [12]; at 100.0 µM 98% | [13]; at 50.0 µM 88.2% | [14]; at 33.0 µM 93% | [14]; at 100.0 µM 96% | [15]; [18] 94% | [15]; at 50.0 µM 87% | [16]; at 33.0 µM 95% | [16]; [18] 96% | [16]; at 50.0 µM 88.5% | [16]; at 100.0 µM 96% | [1]; at 33.0 µM 93% | [1]; at 100.0 µM 96% | [2]; at 33.0 µM 95% | [2]; at 100.0 µM 97% | [3]; at 33.0 µM 95% | [3]; at 100.0 µM 96% | [4]; [18] 95% | [4]; at 50.0 µM 86% | [5]; at 33.0 µM 95% | [5]; at 100.0 µM 96%
